# Shown are actives, neighbours in structure and some others; about 7.3% of the full set was active somewhere.
# VP16 counter: inhibits Gal4-VP16 luciferase reporter, ROR gamma counter-screen. Drosophila S2 Gal4-VP16 UAS-luciferase, luminescence, 20 h. Potency, µM (highest dose often 53.6 µM), for the others: at the highest dose activity, negative = inhibition, usual class: inhibitors. actives 3.5% (n = 310,000). AID 2546;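 note: Gal4-VP16 expression switched on by copper sulfate through the metallothionein promoter; nearly all actives have a fitted effect of over 50% in size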
# Tau fluor cs: counter-screen for tau fibril formation inhibitors; tau K18 P301L Alexa594 fluorescence, heparin fibrillization; Potency, µM (titrated, usually from 57.7 µM), inactives show at the highest dose activity change, negative = decrease; actives 0.93% (n = 280,000); AID 1463; note: nearly all actives have a fitted effect of over 55% in size
#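 Human K18 P301L tau (15 uM unlabeled plus 0.24 uM Alexa 594-labeled, final) in 100 mM sodium acetate pH 7 was mixed with compound and 20 uM heparin and incubated 6 hr at 37 C.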
# RORg inh: inhibitors of mouse ROR gamma transcriptional activity; Potency, µM (series often up to 53.6 µM), for inactives: at the highest dose activity change, negative = inhibition, actives largely listed as inhibitors; P51450; actives 5.4% (n = 310,000); Drosophila S2 Gal4-RORgamma UAS-luciferase reporter, 20 h; note: nearly all actives have a fitted effect of over 60% in size
# Target sequence (P51450 whole entry, looked up, the tested form may be a part): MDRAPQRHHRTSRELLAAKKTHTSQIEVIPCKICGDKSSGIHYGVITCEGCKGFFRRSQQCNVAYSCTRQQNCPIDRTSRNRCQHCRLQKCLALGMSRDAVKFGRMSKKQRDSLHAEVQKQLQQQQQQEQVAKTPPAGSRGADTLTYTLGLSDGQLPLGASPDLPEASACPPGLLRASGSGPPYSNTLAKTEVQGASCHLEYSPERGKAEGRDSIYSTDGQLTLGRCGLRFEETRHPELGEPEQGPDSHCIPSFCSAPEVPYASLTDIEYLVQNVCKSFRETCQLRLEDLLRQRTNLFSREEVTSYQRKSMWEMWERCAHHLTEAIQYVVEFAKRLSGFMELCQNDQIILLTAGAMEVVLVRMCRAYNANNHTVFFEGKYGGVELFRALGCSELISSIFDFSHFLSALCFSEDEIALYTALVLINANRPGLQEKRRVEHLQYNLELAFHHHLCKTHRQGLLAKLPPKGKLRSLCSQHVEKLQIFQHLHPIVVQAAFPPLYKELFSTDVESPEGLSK
#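 Drosophila Schneider cells stably carrying a metallothionein-driven Gal4 DBD–ROR gamma fusion and a UAS-Photinus luciferase reporter were exposed to compound for 1 hr, then induced with copper sulfate (700 uM final) for 20 hr at ambient temperature before luminescence reading.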
# Tau ThT inhib: blocks human tau fibril formation measured by thioflavin T; P10636; recombinant tau K18 P301L, heparin-induced fibrillization, ThT fluorescence; Potency, µM (top dose mostly 57.4 µM), for inactives: top-dose activity, negative = inhibition, usual class: inhibitors; actives 2.1% (n = 270,000); AID 1460; note: nearly all actives have a fitted effect of over 55% in size
# Target sequence (P10636 561-689 P618L limits assumed): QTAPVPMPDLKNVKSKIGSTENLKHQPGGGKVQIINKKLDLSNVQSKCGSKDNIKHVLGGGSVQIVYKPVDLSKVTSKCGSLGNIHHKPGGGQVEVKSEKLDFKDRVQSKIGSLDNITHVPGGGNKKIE
#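 Fibril formation assay: tau K18 P301L at 15 uM with trace Alexa 594 label, heparin inducer 20 uM, pH 7 sodium acetate buffer, 37 C for 6 hr; endpoint ThT signal.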
# Tau fibril FP: blocks human tau fibril formation measured by polarization; actives 0.39% (n = 280,000); Potency, µM (titrated, usually from 57.7 µM), inactives show top-dose activity, negative = inhibition, most hits filed as inhibitors; K18 P301L tau heparin fibrillization, Alexa594 FP, 6 h; note: nearly all actives have a fitted effect of over 55% in size
#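 Human K18 P301L fragment (15 uM unlabeled plus 0.24 uM Alexa 594-labeled) in 100 mM sodium acetate pH 7 with compound, aggregation induced by 20 uM heparin for 6 hr at 37 C. ThT (30 uM) added for 1 hr, then Alexa 594 FP read.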
# Starred values were filed as active, the others as inactive; u = inconclusive; x = not tested or not shown; [ ] = dose if it differs, or a comment. Calls come from the whole dose curve; as a rule, active = well fitted curve in the direction sought with a large enough effect; inconclusive = small, poorly fitted or top-dose-only effect, or another doubt; inactive = no such curve, though single readings can be large; an effect the other way counts as inactive or inconclusive. % is set by controls: 0 for no effect and ±100 for the full control effect; potency is the fitted concentration of half-maximal effect.
SMILES,VP16 counter,Tau fluor cs,RORg inh,Tau ThT inhib,Tau fibril FP
CNC1CC(N)[C@H](O)[C@@H](O[C@@H]2OC(CO)C3OC4(OC(C(N)CO)C(O)C(O)C4O)O[C@@H]3[C@H]2O)C1O (some centres undefined),-1%,-6%,-5%,-4%,-8%
COCCn1c(=O)c(-c2ccc(F)c(F)c2)nc2cncnc21,3%,x,-25%,x,x
COCc1cc(S(=O)c2ccc(Cl)cc2)nc(C)n1 (centres undefined),u,-11%,4.5µM*,u,u
Nc1c(-c2nc(-c3ccccc3Cl)no2)nnn1-c1ccccc1F,x,0%,x,10%,4%
COc1ccccc1C(=O)NNC(=O)C1CCCO1 (centres undefined),9%,x,11µM*,x,x
O=C(NCCc1cccs1)c1ccc(Cl)cc1,u,-10%,8.9µM*,x,4%
O=C(Nc1nccs1)c1cncc(Br)c1,u,-3%,u,-2%,5%
CN(/N=C/c1ccc2c(c1)OCO2)c1ccccc1,18µM*,6%,-44%,1%,u
O=C(CCCSc1ccccc1)Nc1nc(-c2ccccn2)cs1,u,u,10µM*,u,-4%
CCNC(=S)NNc1ccccc1,4µM*,-16%,0.71µM*,u,u
COc1cccc(NC(=O)C/C(C)=N/NC(=O)c2ccccc2Cl)c1,5%,-5%,u,x,-3%
Cc1ccc(C2=NNC(=O)C(c3ccc(Cl)cc3)C2)cc1 (centres undefined),0%,-16%,30%,-20%,5%
Cc1nn(-c2ccccc2)c(N2CCCC2)c1/C=N/Nc1ccc(S(N)(=O)=O)cc1[N+](=O)[O-],u,14µM*[quencher],-16%,5µM*,-5%
CC(=O)Nc1ccc(S(=O)(=O)N2C(C)CCCC2C)cc1 (centres undefined),17%,x,1%,x,x
CC1SC(=S)N(c2ccc(N(C)C)cc2)C1=O (centres undefined),13µM*,x,11µM*,x,x
Cc1ccc(Cl)cc1N1CCN(C(=O)Cc2csc(Nc3nc(=S)[nH]c4ccccc34)n2)CC1,3.5µM*,-5%,0.63µM*,-2%,6%
N/C(=N\c1nc2ccccc2o1)NC(=O)c1ccc(Cl)cc1,u,18%,10µM*,17%,1%
O=c1c(-c2ccccc2)nc2cnc(N3CCNCC3)nc2n1-c1ccccc1,-19%,x,2%,x,x
Cc1cc2oc(=O)cc(-c3ccccc3)c2c(C)c1-c1cccc(N)c1,-14%,-22%[81.3 µM],31%,-8%[81.4 µM],8%[81.3 µM]
COC(=O)c1sc(NC(=S)NNC(=O)c2c(Br)c(C)nn2C)c(C(=O)OC)c1C,u,x,6.3µM*,x,x
N[C@H](C(=O)O)C1C(C(=O)O)C1C(=O)O (some centres undefined),x,3%,x,8%,-1%
CC(C)c1ccccc1NC(=S)NC1CCCCC1,10µM*,-4%,0.45µM*,5%,0%
Cc1cc(=O)n(Cc2cccc(F)c2)c2c1c(C)nn2-c1cccc(F)c1,x,-24%,x,-13%,u
Cc1c(O)c(CN2CCCC2)cc2c3c(c(=O)oc12)CCC3,3%,-22%,-15%,13µM*,u
O=[N+]([O-])c1ccc(N2CCN(C(=S)Nc3ccccc3)CC2)cc1,-3%,-2%,-4%,-17%,-13%
SMILES,VP16 counter,Tau fluor cs,RORg inh,Tau ThT inhib,Tau fibril FP
CCN1C(=O)[C@H]2[C@H]3[C@H](O)[C@H](O)C/C(=N/OC[C@@H](O)COCc4ccco4)[C@@H]3CC[C@@H]2C1=O,-6%[10 µM],6%[11.6 µM],8%[10 µM],7%[11.5 µM],2%[11.6 µM]
CCCCn1c(SCn2nnc3ccccc3c2=O)nc2cc(C(=O)OC)ccc2c1=O,-17%,-1%,5%,1%,3%
CC(NC(=O)NNC(N)=S)(C(F)(F)F)C(F)(F)F,20µM*,-7%,u,-7%,0%
CC(C(=O)O)c1ccc(N2Cc3ccccc3C2=O)cc1 (centres undefined),4µM*,-10%,1.8µM*,-10%,-5%
Cc1ccc(C(=O)CCc2ccc(N)cc2)cc1,18%,x,5%,x,x
O=C(NC(=S)NCCN1CCOCC1)c1cccc(Cl)c1,u,-7%,11µM*,-11%,3%
CCc1ccc(CNc2ncnc3onc(-c4ccc(Cl)cc4)c23)cc1,x,-13%,x,1%,-4%
CCCCCCCCOc1ccc(C(=O)c2ccccc2)c(O)c1,-3%,x,6%,x,x
Cc1ccc2cc3cc(C(=O)N4CCN(c5ccc(Cl)cc5)CC4)oc3nc2c1,x,-8%,x,-9%,-4%
Cc1ccc(CNC(=O)c2ccc3nc(SCc4ccc(F)cc4)[nH]c3c2)cc1,x,u,x,3%,22µM*
Nc1cccc2c1C(=O)N(CC(=O)NC13CC4CC(CC(C4)C1)C3)C2=O,-12%,-6%,8%,13%,-4%
O=C(CSCC(=O)Nc1nccs1)Nc1ccccc1,-22%,11%,28%,4%,7%
O=C(Nc1ccc([N+](=O)[O-])cc1)Nc1nc(-c2ccc(Cl)s2)cs1,0.89µM*,-2%,4µM*,0%,7%
CCOC(=O)CSc1cc(-c2ccccc2)nc2ncnn12,11µM*,-8%,-75%,-17%,u
COc1ccc(NC(=O)Nc2c[nH]c(=O)[nH]c2=O)cc1,1%,x,-4%,x,x
O=[N+]([O-])c1cc(Cl)cc(/C=N/NC(=S)Nc2ccc(S(=O)(=O)N3CCOCC3)cc2)c1O,1%,u,-28%,10µM*,6%
CC(C)c1ccc(/C=C2\SC(=O)N(CC(=O)NC3C=CS(=O)(=O)C3)C2=O)cc1 (centres undefined),4.5µM*,x,u,x,x
COc1cccc2cc(C(C)N(CCCN3CCOCC3)C(=S)Nc3cc(C)ccc3C)oc12 (centres undefined),6%[10 µM],-14%,11µM*,-10%,14%
CSc1ccc(/C=N/Nc2nc(C)cc(C)n2)cc1,u,0%,11µM*,-18%,3%
O=C1S/C(=C\C=C\c2ccco2)C(=O)N1c1ccc(O)cc1,-2%,16µM*[quencher],10%,14µM*,u
CC(=O)Nc1ccc(S(=O)(=O)N2CCC(NC(=O)C(Cc3ccccc3F)NC(C)=O)CC2)cc1 (centres undefined),-7%,x,-3%,x,x
NS(=O)(=O)c1cccc(NC(=O)c2ccno2)c1,-10%,x,9%,x,x
CC(=O)Oc1cccc(N2C(=O)c3cccc4c([N+](=O)[O-])ccc(c34)C2=O)c1,5.6µM*,x,8.9µM*,x,x
CC(Oc1ccc(Cl)cc1)C(=O)N/N=C/c1ccsc1 (centres undefined),u,-9%,11µM*,3%,8%

# Screening data from PubChem BioAssay.
